# From PubChem BioAssay (NCATS)
# Values joined by “and” are separate entries in the source; they are usually repeats but may differ in a detail not shown here. Equal entries are not always repeated. Results filed as inconclusive are left out. A call without a number means that no potency is given here. Active and inactive are the calls of the source. Calls follow the shape of the dose curve; as a rule, active = well fitted curve in the direction sought with a large enough effect; inconclusive = small, poorly fitted or top-dose-only effect, or another doubt; inactive = no such curve, though single readings can be large; an effect the other way counts as inactive or inconclusive.
# What was measured:
# [1] = qHTS of pediatric cancer cell lines to identify multiple opportunities for drug repurposing: Primary screen for control Hh wild type fibroblast cells (AID 1347106); settings: Hh wild-type fibroblast viability, CellTiter-Glo luminescence, 48 h; series mostly up to 46 µM; also: nearly all actives have a fitted effect of over 55% in size
# Outline: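 Cells (500-1,000/well) in growth media were settled 5 h at 37 degrees C, then given compounds for 48 h. Viability was read as CellTiter-Glo luminescence. Primary runs used MIPE at 11 points (0.78 nM-46 µM) and NPC at 8 points (0.59 nM-46 µM); follow-ups used 11 points.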
# [2] = qHTS of pediatric cancer cell lines to identify multiple opportunities for drug repurposing: Primary screen for Rh30 cells (AID 1347107); settings: Rh30 rhabdomyosarcoma viability, CellTiter-Glo luminescence, 48 h; series mostly up to 46 µM; also: nearly all actives have a fitted effect of over 75% in size
# Outline: (§1)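 Cells (500-1,000/well) rested 5 h, then received compounds for 48 h; metabolically active cells were measured by CellTiter-Glo luminescence. Final concentrations spanned up to 46 µM (MIPE, 11-point) or 0.59 nM-46 µM (NPC, 8-point) in primary screens, 11-point in follow-ups.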
# [3] = qHTS of pediatric cancer cell lines to identify multiple opportunities for drug repurposing: Primary screen for Rh41 cells (AID 1347108); settings: Rh41 rhabdomyosarcoma viability, CellTiter-Glo luminescence, 48 h; series mostly up to 46 µM; also: nearly all actives have a fitted effect of over 70% in size
# Outline: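 Cells plated at 500-1,000/well in growth medium, compounds added after 5 h. MIPE tested at 11 points (from 0.78 nM), NPC at 8 points (from 0.59 nM). CellTiter-Glo luminescence after 48 h; concentration-response curves from primary screen.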
# [4] = qHTS of pediatric cancer cell lines to identify multiple opportunities for drug repurposing: Confirmatory screen for A673 cells (AID 1347110); settings: A673 Ewing sarcoma cell viability; series mostly up to 45.9 µM;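 also: cells exposed to compound for 48 h before the viability read; nearly all actives have a fitted effect of over 65% in size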
# Outline: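 Forty-eight-hour viability assay. Follow-up compounds ran at 11-point dilutions; positive control bortezomib at 2.3 uM final, neutral control DMSO.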
# [5] = qHTS of pediatric cancer cell lines to identify multiple opportunities for drug repurposing: Confirmatory screen for SK-N-MC cells (AID 1347111); settings: SK-N-MC cell viability; series mostly up to 45.9 µM;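 also: cells exposed to compound for 48 h before the readout; nearly all actives have a fitted effect of over 70% in size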
# Outline: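 Seed 500-1,000 cells/well; rest 5 h at 37 degrees C. Pin-transfer compounds, 11-point titration. Incubate 48 h. Add CellTiter-Glo, 15 min RT, read luminescence.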
# [6] = qHTS of pediatric cancer cell lines to identify multiple opportunities for drug repurposing: Confirmatory screen for LAN-5 cells (AID 1347113); settings: LAN-5 neuroblastoma cell viability; series mostly up to 45.9 µM; also: nearly all actives have a fitted effect of over 65% in size
# Outline: as §1
# [7] = qHTS of pediatric cancer cell lines to identify multiple opportunities for drug repurposing: Confirmatory screen for NB-EBc1 cells (AID 1347115); settings: NB-EBc1 neuroblastoma cells, viability (cytotoxicity); series mostly up to 45.9 µM;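 also: cells exposed to compound for 48 h before the viability read; nearly all actives have a fitted effect of over 45% in size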
# Outline: as §1
# [8] = qHTS of pediatric cancer cell lines to identify multiple opportunities for drug repurposing: Confirmatory screen for SJ-GBM2 cells (AID 1347116); settings: SJ-GBM2 glioblastoma cells, viability; series mostly up to 45.9 µM; also: nearly all actives have a fitted effect of over 60% in size
# Outline: (§2)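 Viability measured as metabolically active cells via CellTiter-Glo luminescence following 48 hours of compound exposure, 11-point dilutions in confirmatory testing. 500-1,000 cells/well plated 5 hours before dosing; controls were DMSO and 2.3 µM bortezomib.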
# [9] = qHTS of pediatric cancer cell lines to identify multiple opportunities for drug repurposing: Confirmatory screen for NB1643 cells (AID 1347109); settings: NB1643 neuroblastoma cell viability; series mostly up to 45.9 µM; also: nearly all actives have a fitted effect of over 45% in size
# Outline: as §1
# [10] = qHTS of pediatric cancer cell lines to identify multiple opportunities for drug repurposing: Confirmatory screen for DAOY cells (AID 1347114); settings: DAOY medulloblastoma cells viability, cytotoxicity qHTS; series mostly up to 45.9 µM; also: nearly all actives have a fitted effect of over 65% in size
# Outline: as §2
# Potency is read from the fitted curve at half-maximal effect.
Compound,Potency [1],Potency [2],Potency [3],Potency [4],Potency [5],Potency [6],Potency [7],Potency [8],Potency [9],Potency [10]
CC(C)C[C@H](NC(=O)[C@H](CCc1ccccc1)NC(=O)CN1CCOCC1)C(=O)N[C@@H](Cc1ccccc1)C(=O)N[C@@H](CC(C)C)C(=O)[C@@]1(C)CO1,335 nM (active) and 264 nM (active),59.6 nM (active) and 296 nM (active),23.7 nM (active) and 46.9 nM (active),0.0522 µM (active),0.0083 µM (active),0.0329 µM (active),0.329 µM (active),0.0737 µM (active),–,–
CCOC(=O)[C@H](CCc1ccccc1)N[C@H]1CS[C@H](c2cccs2)CN(CC(=O)O)C1=O,inactive,inactive,–,10.4 µM (active),9.27 µM (active),inactive,inactive,inactive,inactive,inactive
CCc1c2c(nc3ccc(OC(=O)N4CCC(N5CCCCC5)CC4)cc13)-c1cc3c(c(=O)n1C2)COC(=O)[C@]3(O)CC,inactive,–,–,1.17 µM (active),0.737 µM (active),2.93 µM (active),0.737 µM (active),–,2.61 µM (active),–
COC(=O)Nc1nc2ccc(Sc3ccccc3)cc2[nH]1,inactive,inactive,–,1.17 µM (active),1.04 µM (active),–,–,–,–,928 nM (active)
COC(=O)Nc1nc2ccc(S(=O)c3ccccc3)cc2[nH]1 (centres undefined),inactive,inactive,–,1.17 µM (active),1.47 µM (active),–,–,–,1.85 µM (active),928 nM (active)
Oc1c(Cl)cc(Cl)c2cccnc12,inactive,–,23.5 µM (active),8.27 µM (active),13.1 µM (active),14.7 µM (active),18.5 µM (active),–,18.5 µM (active),–
CNC(=O)c1cc(Oc2ccc(NC(=O)Nc3ccc(Cl)c(C(F)(F)F)c3)cc2)ccn1,inactive,–,18.7 µM (active),23.3 µM (active),–,23.3 µM (active),18.5 µM (active),–,20.8 µM (active),–
CNS(=O)(=O)CCc1ccc2[nH]cc(C3CCN(C)CC3)c2c1,–,inactive,inactive,3.69 µM (active),4.14 µM (active),inactive,inactive,inactive,inactive,inactive
CNCC[C@H](Oc1cccc2ccccc12)c1cccs1,–,inactive,–,14.7 µM (active),6.57 µM (active),–,inactive,inactive,inactive,–
COC(=O)Nc1nc2ccc(C(=O)c3ccccc3)cc2[nH]1,–,inactive,–,1.04 µM (active),–,–,–,–,–,928 nM (active)
Nc1nc(=S)c2[nH]cnc2[nH]1,inactive,–,–,2.61 µM (active) and 1.65 µM (active),11.7 µM (active) and 7.37 µM (active),2.93 µM (active) and 2.33 µM (active),2.61 µM (active),5.22 µM (active),5.85 µM (active) and 4.14 µM (active),2.61 µM (active) and 1.47 µM (active)
CO[C@@]12[C@H](COC(N)=O)C3=C(C(=O)C(C)=C(N)C3=O)N1C[C@@H]1N[C@@H]12,inactive,–,13.3 µM (active) and 11.8 µM (active),3.69 µM (active),2.08 µM (active),1.31 µM (active),1.31 µM (active),16.5 µM (active),1.04 µM (active),14700 nM (active)
O=S(=O)(O)CCS,inactive,inactive,inactive,inactive,–,–,–,–,–,inactive
CN1CCCC(n2nc(Cc3ccc(Cl)cc3)c3ccccc3c2=O)CC1 (centres undefined),–,inactive,inactive,9.27 µM (active),23.3 µM (active),–,inactive,–,–,–
CCCCOc1ccc(CC(=O)NO)cc1,inactive,inactive,–,inactive,inactive,inactive,inactive,inactive,inactive,inactive
N=C(N)c1ccc(OCCCCCOc2ccc(C(=N)N)cc2)cc1,inactive,inactive,–,–,–,–,–,inactive,–,14700 nM (active)
CCCCc1oc2ccc(NS(C)(=O)=O)cc2c1C(=O)c1ccc(OCCCN(CCCC)CCCC)cc1,inactive,–,23.5 µM (active),–,–,–,–,–,–,–
CCOC(=O)c1ccc(C#Cc2ccc3c(c2)C(C)(C)CCS3)nc1,inactive,inactive,inactive,–,–,inactive,inactive,–,inactive,inactive
NC(=O)c1cccnc1,inactive,inactive,inactive,13.1 µM (active),14.7 µM (active),inactive,10.4 µM (active),–,–,inactive
Cc1ccc(S(=O)(=O)N[C@@H](Cc2ccccc2)C(=O)CCl)cc1,inactive,–,18.7 µM (active),–,–,–,–,–,–,–
